In PubChem BioAssay:
Active and inactive are the calls of the source.

Columns and labels:
[1] = test system: PRMT1 (protein arginine N-methyltransferase 1); test: PRMT1 binders on small-molecule microarrays, primary screen, biochemical, small-molecule microarray, 635 nm fluorescence (AID 1088); settings: small-molecule microarray binding, higher = more signal;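 note: binding of Prmt1 protein to compounds spotted on small-molecule microarray slides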
[2] = yeast growth modulation, basal conditions, primary screen, YJM789 clinical isolate, OD600, 24 h (AID 1089);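 note: growth of clinical yeast isolate S. cerevisiae YJM 789 seeded 1000 cells per well; test concentration not given here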; settings: S. cerevisiae YJM789 growth, higher = more signal, called active from +8 up or from −8 down
[3] = fission yeast growth modulation, primary screen, strain 972, OD600, 24 h, no modulator (AID 1090);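 note: basal condition with compound alone and no growth modifier present; test concentration not given here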; settings: S. pombe 972 growth, higher = more signal, called active from +8 up or from −8 down
[4] = S. cerevisiae growth modulation with rapamycin, primary screen, strain BY4716, OD600, 96 h (AID 1091); settings: higher = more signal, called active from +8 up or from −8 down; note: test concentration not given here
[5] = target: Torsin-1A-interacting protein 2 (Homo sapiens) (UniProt Q8NFQ8); test: LULL1 binders on small-molecule microarray, primary screen, cell lysate, human LULL1 lysate, 635/667 nm fluorescence (AID 1092); settings: hLULL1 lysate binding, 635 nm fluorescence, higher = more signal;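 note: probe is lysate of COS7 cells overexpressing human LULL1; score merges per-feature 667 nm fluorescence with signal-to-noise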
[6] = E. coli growth modulation, two-sided OD650, primary screen, E. coli filamentation project, strain DRC41, 24 h (AID 1093); settings: OD650, 24 h, higher = more signal, called active from +8 up or from −8 down;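 note: MC1000 strain lacking acrAB efflux and sulA so SOS filamentation is blocked; test concentration not given here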
[7] = small-molecule microarray binders of probe aLefty2, primary screen, biochemical, biotinylated probe, 635/667 nm fluorescence (AID 1094); settings: higher = more signal;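 note: score merges spot fluorescence near 667 nm with spot signal-to-noise ratio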
[8] = test system: Noggin (protein binding on small-molecule microarray); test: Noggin binders on small-molecule microarray, primary screen, biochemical, 635/667 nm fluorescence (AID 1095); settings: 635 nm fluorescence, higher = more signal;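 note: score merges 667 nm feature fluorescence with signal to noise over triplicate slides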
[9] = target: Neurogenic locus notch homolog protein 3 (Homo sapiens) (UniProt Q9UM47); test: NOTCH3 binders on small-molecule microarray, primary screen, biochemical, 635/667 nm fluorescence (AID 1096); settings: NOTCH3 binding, 635 nm fluorescence, higher = more signal
[10] = small-molecule microarray binders of probe aEGFR, primary screen, biochemical, biotinylated probe, 635/667 nm fluorescence (AID 1097); settings: higher = more signal;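 note: probe is a biotinylated anti-EGFR antibody binding compounds printed on slides; score combines fluorescence near 667 nm and signal to noise of each spot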

Sequence of Torsin-1A-interacting protein 2 (Homo sapiens) (Q8NFQ8 whole entry, looked up): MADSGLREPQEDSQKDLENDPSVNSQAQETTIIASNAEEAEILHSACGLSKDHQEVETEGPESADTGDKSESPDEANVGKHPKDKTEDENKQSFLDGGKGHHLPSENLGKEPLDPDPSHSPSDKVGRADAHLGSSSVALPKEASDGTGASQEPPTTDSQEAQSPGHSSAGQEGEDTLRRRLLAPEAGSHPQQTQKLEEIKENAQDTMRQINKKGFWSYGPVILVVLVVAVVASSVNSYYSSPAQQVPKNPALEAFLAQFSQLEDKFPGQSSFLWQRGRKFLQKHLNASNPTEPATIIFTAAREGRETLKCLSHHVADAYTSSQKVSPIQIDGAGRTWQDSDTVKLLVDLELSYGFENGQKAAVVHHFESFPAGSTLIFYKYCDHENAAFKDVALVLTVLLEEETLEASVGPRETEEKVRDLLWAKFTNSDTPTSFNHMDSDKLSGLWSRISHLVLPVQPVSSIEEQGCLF
Sequence of Neurogenic locus notch homolog protein 3 (Homo sapiens) (Q9UM47 whole entry, looked up): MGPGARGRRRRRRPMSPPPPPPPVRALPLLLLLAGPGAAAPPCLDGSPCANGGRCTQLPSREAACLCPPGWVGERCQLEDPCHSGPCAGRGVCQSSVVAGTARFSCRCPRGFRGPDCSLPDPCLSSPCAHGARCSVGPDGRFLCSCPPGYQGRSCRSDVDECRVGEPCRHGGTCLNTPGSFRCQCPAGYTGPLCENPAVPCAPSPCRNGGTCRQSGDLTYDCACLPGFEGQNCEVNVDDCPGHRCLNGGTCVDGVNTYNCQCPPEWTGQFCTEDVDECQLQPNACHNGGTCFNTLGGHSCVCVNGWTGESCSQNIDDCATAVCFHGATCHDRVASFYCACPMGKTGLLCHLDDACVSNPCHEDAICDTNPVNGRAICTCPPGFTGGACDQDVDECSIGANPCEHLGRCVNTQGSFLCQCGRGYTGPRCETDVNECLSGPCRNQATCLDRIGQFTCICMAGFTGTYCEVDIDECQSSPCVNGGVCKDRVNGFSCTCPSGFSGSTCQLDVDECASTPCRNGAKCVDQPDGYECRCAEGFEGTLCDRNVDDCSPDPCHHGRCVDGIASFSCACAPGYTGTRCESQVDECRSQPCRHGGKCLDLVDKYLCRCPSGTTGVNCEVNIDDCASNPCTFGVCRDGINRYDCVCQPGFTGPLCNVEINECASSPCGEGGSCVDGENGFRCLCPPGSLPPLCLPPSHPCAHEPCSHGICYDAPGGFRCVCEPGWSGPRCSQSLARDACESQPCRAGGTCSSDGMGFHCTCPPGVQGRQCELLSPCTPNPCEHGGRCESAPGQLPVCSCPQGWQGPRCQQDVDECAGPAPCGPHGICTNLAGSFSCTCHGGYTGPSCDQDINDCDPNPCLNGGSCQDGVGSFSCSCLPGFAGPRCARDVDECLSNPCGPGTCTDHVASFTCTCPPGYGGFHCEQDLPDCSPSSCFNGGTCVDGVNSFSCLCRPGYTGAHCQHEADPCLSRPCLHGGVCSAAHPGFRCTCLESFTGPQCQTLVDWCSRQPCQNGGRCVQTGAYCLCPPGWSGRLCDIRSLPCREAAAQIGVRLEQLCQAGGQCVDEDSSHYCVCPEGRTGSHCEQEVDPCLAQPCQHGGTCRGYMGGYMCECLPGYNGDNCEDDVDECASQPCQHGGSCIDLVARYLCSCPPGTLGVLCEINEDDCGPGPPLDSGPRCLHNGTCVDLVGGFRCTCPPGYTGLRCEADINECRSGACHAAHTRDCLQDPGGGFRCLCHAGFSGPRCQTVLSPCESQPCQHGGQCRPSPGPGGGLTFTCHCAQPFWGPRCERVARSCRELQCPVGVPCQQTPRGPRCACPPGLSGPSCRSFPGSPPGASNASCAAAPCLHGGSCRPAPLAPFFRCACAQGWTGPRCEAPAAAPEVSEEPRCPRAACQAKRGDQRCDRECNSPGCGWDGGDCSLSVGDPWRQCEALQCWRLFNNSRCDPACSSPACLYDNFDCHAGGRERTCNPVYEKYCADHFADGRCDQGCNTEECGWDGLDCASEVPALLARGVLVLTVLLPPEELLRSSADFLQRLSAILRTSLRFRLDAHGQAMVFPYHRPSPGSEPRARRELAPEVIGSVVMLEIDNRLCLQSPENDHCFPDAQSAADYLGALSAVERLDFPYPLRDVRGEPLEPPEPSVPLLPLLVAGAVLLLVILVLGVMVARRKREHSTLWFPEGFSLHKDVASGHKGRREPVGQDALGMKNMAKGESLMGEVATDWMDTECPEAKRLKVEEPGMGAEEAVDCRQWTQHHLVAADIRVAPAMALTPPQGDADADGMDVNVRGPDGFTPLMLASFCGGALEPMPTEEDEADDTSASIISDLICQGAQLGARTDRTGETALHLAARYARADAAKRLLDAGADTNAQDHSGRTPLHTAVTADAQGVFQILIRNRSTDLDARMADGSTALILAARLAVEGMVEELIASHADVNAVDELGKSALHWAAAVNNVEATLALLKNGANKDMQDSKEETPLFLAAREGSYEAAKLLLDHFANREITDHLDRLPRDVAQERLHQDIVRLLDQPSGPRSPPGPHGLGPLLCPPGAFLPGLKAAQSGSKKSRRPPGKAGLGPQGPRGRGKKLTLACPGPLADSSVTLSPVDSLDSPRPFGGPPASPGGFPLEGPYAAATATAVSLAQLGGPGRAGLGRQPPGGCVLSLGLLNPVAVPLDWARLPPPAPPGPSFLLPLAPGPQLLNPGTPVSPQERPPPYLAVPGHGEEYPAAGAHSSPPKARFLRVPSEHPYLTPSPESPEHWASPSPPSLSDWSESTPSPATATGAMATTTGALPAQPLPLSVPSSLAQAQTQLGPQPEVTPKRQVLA

| Structure (SMILES) | composite z-score [1] | z-score [2] | z-score [3] | z-score [4] | composite z-score [5] | z-score [6] | composite z-score [7] | composite z-score [8] | composite z-score [9] | composite z-score [10] |
| --- | --- | --- | --- | --- | --- | --- | --- | --- | --- | --- |
| C=C(CCCC)C(=O)CC[C@@H](OC(=O)c1cccnc1)c1ccc(CO)o1 | 1.55 | 0.544 (inactive) | 0.115 (inactive) | 0.275 (inactive) | 1.45 | -0.211 (inactive) | -0.105 | 1.61 | 1.12 | 0.021 |
| COC(=O)[C@@]1(Cc2ccccc2)[C@H]2c3cc(C(=O)N4CCCC4)n(Cc4nc5ccccc5[nH]4)c3C[C@H]2CN1C(=O)c1ccccc1 | 1.54 | -0.0672 (inactive) | 0.193 (inactive) | 1.63 (inactive) | 3.82 | 0.0607 (inactive) | 0.746 | -0.192 | 1.11 | 0.13 |
| COc1ccc(C(=O)Nc2cccc(CN3C(=O)[C@]4(O[C@H](CCO)[C@@H]([Si](C)(C)c5ccc(OC)cc5)[C@@H]4C)c4ccccc43)c2)cc1 | 1.56 | 0.412 (inactive) | -14.9 (active) | 0.251 (inactive) | 1.83 | 1.03 (inactive) | -0.164 | 0.822 | 1 | -0.0675 |
| CCOC(=O)C[C@H]1[C@H](OC(=O)Cc2ccc3c(c2)OCO3)[C@@H](NC(=O)c2ccc(-c3ccccc3)cc2)c2cc(OCCCO)ccc2N1C(=O)c1ccc2ccccc2n1 | 0.0972 | -1.84 (inactive) | -2.89 (inactive) | -1.13 (inactive) | 0.417 | 1.63 (inactive) | -0.168 | 0.0955 | 0.257 | -0.0661 |
| C=CCOC(=O)[C@H]1[C@@H]2C(=O)O[C@@H](c3ccccc3)[C@@H](c3ccccc3)N2[C@@H](c2ccc(OCCOC(=O)[C@H]3C[C@H]4C(=O)N[C@@H](CC(C)C)C(=O)N4[C@H]3c3ccc(O)cc3)cc2)[C@]12C(=O)Nc1ccc(I)cc12 | 1.54 | 1 (inactive) | -1.4 (inactive) | 0.333 (inactive) | 2.62 | -1.13 (inactive) | -0.282 | 1.67 | 1.12 | 0.0423 |
| COCCOC(=O)N1C(=O)[C@@]2(c3cc(C#CC4=CCCCC4)ccc31)[C@H](C(=O)Nc1nc3ccccc3s1)[C@H]1C(=O)O[C@H](c3ccccc3)[C@H](c3ccccc3)N1[C@@H]2c1ccccc1OCCO | 1.55 | 1.25 (inactive) | 0.812 (inactive) | 3.25 (inactive) | 2.15 | 0.859 (inactive) | 0.255 | 0.883 | 1.07 | 0.411 |
| C=CC[C@@]1(C(=O)NCc2ccccc2)N=C(c2ccc(OCCCO)cc2)O[C@@H]1c1ccccc1N=[N+]=[N-] | 1.54 | 0.158 (inactive) | 0.178 (inactive) | 2.21 (inactive) | 3.55 | 0.266 (inactive) | 0.252 | 0.8 | 1.09 | 0.006 |
| CCCC=C(CCC)[C@@H](NC(=O)Oc1ccc(F)cc1)c1ccc(C(=O)OC)cc1 | 0.598 | 0.876 (inactive) | 1.99 (inactive) | 2.32 (inactive) | 3 | -0.211 (inactive) | 0.212 | -0.149 | 0.775 | 0.601 |
| O=C(c1ccccc1)N1Cc2ccccc2[C@@H]2OC(c3ccc(OCCCO)cc3)=N[C@]2(Cc2ccccc2)C1=O | 1.2 | -0.756 (inactive) | 0.833 (inactive) | 4.11 (inactive) | 3.13 | -0.0783 (inactive) | 0.0337 | 1.05 | 1.1 | -0.0187 |
| COc1ccc([Si](C)(C)[C@H]2[C@H](CCO)O[C@@]3(C(=O)N(Cc4ccc(N5C(=O)COc6ccccc65)cc4)c4ccccc43)[C@@H]2C)cc1 | 1.06 | 0.223 (inactive) | -0.379 (inactive) | 25.3 (active) | 1.31 | -0.132 (inactive) | -0.0796 | -0.6 | -0.0154 | -0.222 |
| COc1ccc(C(=O)O[C@H]2CC[C@]3(C)C4=C(CCC3C2(C)C)[C@]2(C)CC[C@H]([C@H](C)CCCC(C)C)[C@@]2(C)CC4)cc1 (stereo not given in full) | 0.193 | -0.292 (inactive) | -1.52 (inactive) | -0.262 (inactive) | -0.445 | 1.71 (inactive) | -0.0561 | 0.546 | 0.947 | -0.0828 |
| C=CCN1C(=O)[C@]2(O[C@H](CCO)[C@@H]([Si](C)(C)c3ccc(OC)cc3)[C@@H]2C)c2cc(N3C(=O)c4cccc5cccc3c45)ccc21 | 1.46 | 3.36 (inactive) | 2.8 (inactive) | 36.8 (active) | 2.01 | 0.577 (inactive) | -0.172 | 1.69 | 1.07 | -0.137 |
| COC(=O)[C@@]1(Cc2ccc(OC)cc2)[C@H]2c3cc(C(=O)N(C)C)n(CCN4CNCC4=O)c3C[C@H]2CN1C(=O)c1ccccc1 | -1.13 | -0.693 (inactive) | 0.687 (inactive) | -0.567 (inactive) | 0.324 | 0.288 (inactive) | -0.0877 | 0.788 | -0.325 | 0.107 |
